CYP2C19 activ: cytochrome P450 2C19 (human) activation | P33261 | recombinant CYP2C19, luciferin-H EGE luminescence; hits give high values; 0 = fully inhibited enzyme, 1 = untreated enzyme | activation factor at 5 µM | 96,000 tested, under 10 active | AID 1025;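 active = activation factor of at least 2 at 5 µM in the primary screen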;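 also: 0 = wells with 2.5 mM tranylcypromine and 1 = vehicle-only wells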
Target sequence (P33261 whole entry, looked up): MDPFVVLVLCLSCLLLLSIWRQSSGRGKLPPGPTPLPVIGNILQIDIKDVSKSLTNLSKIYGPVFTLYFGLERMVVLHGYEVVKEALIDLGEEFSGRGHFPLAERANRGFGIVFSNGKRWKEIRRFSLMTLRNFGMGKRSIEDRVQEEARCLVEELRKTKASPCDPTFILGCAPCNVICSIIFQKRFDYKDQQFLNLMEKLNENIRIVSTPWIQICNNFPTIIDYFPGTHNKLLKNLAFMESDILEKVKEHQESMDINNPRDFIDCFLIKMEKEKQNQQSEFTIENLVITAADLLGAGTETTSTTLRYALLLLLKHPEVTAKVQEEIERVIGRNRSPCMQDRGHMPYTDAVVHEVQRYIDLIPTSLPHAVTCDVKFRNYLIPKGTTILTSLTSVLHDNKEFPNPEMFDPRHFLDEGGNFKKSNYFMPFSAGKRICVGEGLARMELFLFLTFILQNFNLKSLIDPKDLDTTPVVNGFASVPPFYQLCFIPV
CYP2C19 inhib: human CYP2C19 inhibition. CYP2C19 Supersomes, luciferin-H EGE luminescence, 30 min. inhibition, % at 5 µM. 96,000 tested, 21% active. AID 778;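 active = CYP2C19 inhibition above a set limit at 5 µM in the primary screen, cut at about 50% in these data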;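 also: plate controls were negative control wells for no effect and 2.5 mM tranylcypromine positive control for full effect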
Cav32 inh: inhibitors of human Cav3.2 T-type calcium channel; O95180; Cav3.2-expressing cells, Fluo-4 calcium fluorescence FDSS; hits give low values; B-score at 10 µM; 100,000 tested, 4% active;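 active = single-dose well whose peak fluorescence ratio is a statistical outlier from its plate by either plate-standardised score or position-corrected B-score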
CYP2C9 activ: activators of human CYP2C9. P11712. recombinant CYP2C9, luciferin-H conversion, luminescence; hits give high values; factor 1 = untreated enzyme, 0 = blocked. activation factor at 5 µM. 96,000 tested, 1.4% active;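 active = activation factor of 2 or more for CYP2C9 at a 5 µM dose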;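 also: 0 = sulfaphenazole-blocked wells and 1 = vehicle-only wells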
CYP2C9 inhib: human CYP2C9 inhibition | inhibition, % at 5 µM | 96,000 tested, 20% active | AID 777 | CYP2C9 Supersomes, luciferin-H conversion, luminescence | P11712;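 active = blocking of liver enzyme CYP2C9 beyond about 50% at 5 µM, limit read from the data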
Starred values were filed as active, the others as inactive. Hits are enriched below; roughly 27% of the tested compounds scored in any of these assays.

`COC(=O)C1=CO[C@@H](C)[C@@H]2CN3CC[C@@]4(C(=O)Nc5ccccc54)[C@@H]3C[C@H]12` gave Cav32 inh -0.72.
C[N+]1(CCC(C(N)=O)(c2ccccc2)c2ccccc2)CCCCC1 was read as Cav32 inh 2.7.
For COc1ccc(-n2c(O)c(C=NCCCn3ccnc3)c(=O)[nH]c2=O)cc1 the results were CYP2C19 activ 1, CYP2C19 inhib -2, Cav32 inh 0.69, CYP2C9 activ 1.1 and CYP2C9 inhib -8.
`Cc1cc(C=C2C(=O)N(C)C(=S)N(C)C2=O)c(C)n1C1CCCC1` gave CYP2C19 activ 0.9, CYP2C19 inhib 11, Cav32 inh -0.29, CYP2C9 activ 0.7 and CYP2C9 inhib 29.
Screening Cn1nc(-c2ccc(OCC(=O)N3CCN(Cc4ccccc4)CC3)cc2)c2ccccc2c1=O returned CYP2C19 activ 0.2, CYP2C19 inhib 80*, Cav32 inh -1.1, CYP2C9 activ 0.2 and CYP2C9 inhib 79*.
Nc1ccc(CCN2CCN(c3cccc(C(F)(F)F)c3)CC2)cc1 was read as Cav32 inh 0.021.
For CCCCn1c(O)c(C(CC)=NCCN2CCCCC2)c(=O)[nH]c1=O the results were CYP2C19 activ 0.8, CYP2C19 inhib 21, Cav32 inh 0.5, CYP2C9 activ 0.8 and CYP2C9 inhib 22.
For COc1ccc(CCN(C)Cc2ccncc2)cc1OC the results were CYP2C19 activ 0.2, CYP2C19 inhib 82*, Cav32 inh 0.76, CYP2C9 activ 0.3 and CYP2C9 inhib 67*.
`CCN(CC)P(=O)(NC(=O)C(Cl)(Cl)Cl)N(CC)CC.[Cl-].[Cl-].[Cl-].[Nd+3]` gave CYP2C19 activ 0.9, CYP2C19 inhib 11, Cav32 inh 0.63, CYP2C9 activ 0.1 and CYP2C9 inhib 90*.
CN1CC[C@@H](c2ccc(F)cc2)[C@H](COc2ccc3c(c2)OCO3)C1 was read as Cav32 inh -1.7.
O=[N+]([O-])c1ccccc1CNCCc1ccc(F)cc1 was read as CYP2C19 activ 0.1, CYP2C19 inhib 86*, Cav32 inh -0.38, CYP2C9 activ 1 and CYP2C9 inhib -3.
For CN(C)C(Cc1ccccc1)C(=O)c1ccc(-c2ccccc2)cc1 (centres undefined) the results were CYP2C19 activ 0.5, CYP2C19 inhib 50, Cav32 inh -1.4, CYP2C9 activ 0.3 and CYP2C9 inhib 74*.
COC(=O)C1=C(c2ccccc2)C[C@@H]2CC[C@H]1N2C(=O)NCC1CC1 was read as Cav32 inh 0.04.
`O=C(COc1ccc(S(=O)(=O)N2CCCCC2)cc1)N1CCN(Cc2ccccc2)CC1` gave CYP2C19 activ 1, CYP2C19 inhib 2, CYP2C9 activ 0.9 and CYP2C9 inhib 11.
For FC(F)(F)c1ccc2c(c1)NP(=S)(N1CCOCC1)c1nccn1-2 (centres undefined) the results were CYP2C19 activ 0.4, CYP2C19 inhib 61*, Cav32 inh 0.055, CYP2C9 activ 0.5 and CYP2C9 inhib 48.
For FC(F)(F)/C(=N\P(=S)(N1CCOCC1)N1CCOCC1)N1CCOCC1 the results were CYP2C19 activ 1, CYP2C19 inhib -1, Cav32 inh -0.021, CYP2C9 activ 1 and CYP2C9 inhib 4.
Cc1c(NC(=O)C(C)OC(=O)Cc2ccccc2)c(=O)n(-c2ccccc2)n1C (centres undefined) was read as CYP2C19 activ 1.1, CYP2C19 inhib -9, Cav32 inh 0.21, CYP2C9 activ 1.1 and CYP2C9 inhib -6.
CCCNS(=O)(=O)c1ccc(OCC(=O)N2CCN(Cc3ccccc3)CC2)cc1 was read as CYP2C19 activ 0.8, CYP2C19 inhib 22, Cav32 inh 1.1, CYP2C9 activ 0.5 and CYP2C9 inhib 52*.
O=C(CCCOc1ccc(Cl)cc1Cl)N1CCC2(CC1)OCCO2 was read as CYP2C19 activ 0.3, CYP2C19 inhib 74*, Cav32 inh -2.2, CYP2C9 activ 0.6 and CYP2C9 inhib 45.
CCOc1cc2[nH]c(=S)n(CCCC(=O)N3CCC4(CC3)OCCO4)c(=O)c2cc1OCC was read as CYP2C19 activ 0.5, CYP2C19 inhib 52*, Cav32 inh 1.2, CYP2C9 activ 0.4 and CYP2C9 inhib 55*.
`O=c1[nH]c(=O)n(Cc2ccccc2)c(O)c1C=NCCCn1ccnc1` gave CYP2C19 activ 0.9, CYP2C19 inhib 7, Cav32 inh -0.0021, CYP2C9 activ 0.4 and CYP2C9 inhib 64*.
For CN(C)c1ccc(P(=S)(N(C)C)N(C)C)cc1 the results were CYP2C19 activ 0, CYP2C19 inhib 95*, Cav32 inh -1.3, CYP2C9 activ 0.9 and CYP2C9 inhib 5.
Screening COc1ccc(C(O)CNC(C)C)c(F)c1OC (centres undefined) returned Cav32 inh 0.57.
For Cc1ccc(-n2c(O)c(C=Nc3ccc(S(=O)(=O)N(C)C)cc3)c(=O)[nH]c2=O)cc1 the results were CYP2C19 activ 1.1, CYP2C19 inhib -9, Cav32 inh 1.1, CYP2C9 activ 1 and CYP2C9 inhib -2.
`COc1cc(OC)c(OC)cc1CNCCc1ccc(OC)c(OC)c1` gave CYP2C19 activ 1.1, CYP2C19 inhib -8, Cav32 inh -0.083, CYP2C9 activ 1 and CYP2C9 inhib -3.
Screening COc1ccccc1-n1c(O)c(C=NCCCn2ccnc2)c(=O)[nH]c1=O returned CYP2C19 activ 0.9, CYP2C19 inhib 8, Cav32 inh -0.048, CYP2C9 activ 0.8 and CYP2C9 inhib 16.
`Cn1cccc1CN1CCN(C(=O)COc2ccccc2)CC1` gave CYP2C19 activ 0.9, CYP2C19 inhib 7, Cav32 inh 0.29, CYP2C9 activ 1 and CYP2C9 inhib 1.
`O=c1[nH]c(=O)n(-c2cccc3ccccc23)c(O)c1C=NCCCn1ccnc1` gave CYP2C19 activ 0.8, CYP2C19 inhib 22, Cav32 inh -0.72, CYP2C9 activ 0.3 and CYP2C9 inhib 75*.
COc1ccc(CCNCc2ccncc2)cc1OC was read as CYP2C19 activ 0.3, CYP2C19 inhib 66*, Cav32 inh 0.41, CYP2C9 activ 0.5 and CYP2C9 inhib 52*.
For CCOc1cc(C(=O)N2CCC3(CC2)OCCO3)cc(OCC)c1OCC the results were CYP2C19 activ 0.7, CYP2C19 inhib 25, Cav32 inh 0.055, CYP2C9 activ 0.9 and CYP2C9 inhib 14.
FC(F)(F)c1ccc2c(c1)N(CCCN1CCN(CCCl)CC1)c1ccccc1S2 was read as CYP2C19 activ 0.5, CYP2C19 inhib 50*, Cav32 inh -0.77, CYP2C9 activ 1.1 and CYP2C9 inhib -6.
For CCCCn1c(O)c(C=NCCCn2ccnc2)c(=O)[nH]c1=O the results were CYP2C19 activ 0.8, CYP2C19 inhib 22, Cav32 inh 0.98, CYP2C9 activ 0.5 and CYP2C9 inhib 46.
For O=c1[nH]c(=O)n(Cc2ccc(F)cc2)c(O)c1C=NCCCn1ccnc1 the results were CYP2C19 activ 0.7, CYP2C19 inhib 33, CYP2C9 activ 0.1 and CYP2C9 inhib 86*.
`O=c1[nH]c(=O)n(CCc2ccccc2)c(O)c1C=NCCCn1ccnc1` gave CYP2C19 activ 0.5, CYP2C19 inhib 50*, Cav32 inh 0.39, CYP2C9 activ 0.3 and CYP2C9 inhib 73*.

Bioassay records (PubChem BioAssay)
